Bioassay records: PubChem BioAssay, Broad Institute
MITF TRPM1 inh = MITF TRPM1 promoter inhibition in SK-MEL-5 cells | SK-MEL-5 TRPM1 promoter luciferase, 24 h | inhibition, % at 12.5 µM | hit rate 0.83% among 330,000;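 active means mean inhibition across replicates of 60% or more, whatever share of single replicates reaches that level; inconclusive means some that reach 60%, reason not given; inactive means mean inhibition across replicates below 60%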
Wnt act = Wnt/beta-catenin pathway activation; Wnt/beta-catenin reporter cell assay, activator, plate reader; activation, % at 9.35 µM; hit rate 1.2% among 300,000; AID 743398; in the data active means activation above about 30%, passing the limit was not always enough; inconclusive means no clear call, values can overlap the other calls;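 further: 0% = neutral control wells and 100% = positive control wells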
EWS-Fli block = EWS/Fli transcriptional activity inhibition | A673 NR0B1-luciferase reporter, viability-normalised | inhibition, % at 12.6 µM | hit rate 0.67% among 350,000 | AID 651661;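 active means mean inhibition of at least 50% after viability correction, with every replicate also passing that limit; inconclusive means mean reaches 50% but only one of two replicates passes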;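 further: firefly luciferase signal divided by Alamar Blue viability fluorescence both relative to DMSO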
PAX8 inh HTS = lowers PAX8-driven luciferase in RMG-I cells. RMG-I TPO-luciferase reporter, SteadyGlo, 24 h. inhibition, % at 12.6 µM. hit rate 1.2% among 360,000. AID 652154;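 active means mean replicate inhibition at least 60% with every replicate also reaching 60%; inconclusive means only one of the two criteria is met; inactive means mean below 60% and not all replicates reaching 60%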;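 further: luciferase light reporting Pax8 driven TPO promoter activity; plate controls were median of neutral control wells for no effect and mitoxantrone controls for full effect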
esBAF inh = SWI/SNF esBAF complex inhibition. AID 602393. hit rate 2% among 350,000. mouse ES cells, Bmi1-luciferase knock-in reporter, 24 h; 100% = twice the neutral-well signal. reporter increase, % at 12.5 µM; in the data active means activation above about 40%; inconclusive means no clear call, values can overlap the other calls;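 further: 0% = median of the plate's neutral control wells and 100% = double that signal; a rise in the Bmi1 reporter signal indicates esBAF inhibition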
MITF act = activators of MITF-driven TRPM1 promoter activity in SK-MEL-5 cells | SK-MEL-5 TRPM1-promoter luciferase, 24 h; % of positive control, neutral wells = 0 | activation, % at 12.5 µM | hit rate 0.75% among 300,000 | AID 588334;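 active means mean activation of at least 80% with every replicate also reaching 80%; inconclusive means mean reaches 80% but some replicate falls short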;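 further: 0% = neutral control wells and 100% = parthenolide positive control wells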
* marks the source's active call; other numbers are inactive results; ? = inconclusive; nt = not tested or not shown. Shown are actives, neighbours in structure and some others; about 4% of the full set was active somewhere.

SMILES	MITF TRPM1 inh	Wnt act	EWS-Fli block	PAX8 inh HTS	esBAF inh	MITF act
COCC(=O)Nc1ccc2c(c1)C(=O)N(C)C[C@H](OC)[C@H](C)CN(C(=O)c1cnccn1)[C@@H](C)CO2	nt	nt	-4	nt	5	nt
Cc1cc(C)c(C(=O)CSc2nnc(N)s2)cc1C	-11	3	4	-14	nt	13
O=C(C[C@@H]1C=C[C@H](NC(=O)Cc2cccnc2)[C@@H](CO)O1)Nc1ccccc1	nt	nt	0	-2	2	nt
CC1CCN(CCOc2ccc(OCc3ccccc3)cc2)CC1	-53	1	-22	118*	7	50
Cc1ccc(C(=O)NN2C(=O)C3C4c5ccccc5C(c5ccccc54)[C@@H]3C2=O)cc1 (stereo partly drawn)	-10	nt	nt	-4	nt	16
C[C@@H]1CN([C@@H](C)CO)C(=O)c2cccc(NS(=O)(=O)c3cn(C)cn3)c2O[C@@H]1CN(C)CC1CC1	nt	nt	-2	nt	-3	nt
COc1ccc(-c2ccc3c(c2)[C@H]2[C@H](CCN2C(=O)c2ccccc2F)[C@H](CO)N3C)cc1	nt	nt	14	47	2	nt
Clc1ccc(-c2nnc(-c3ccc4ccccc4c3)o2)cc1	-32	-2	-85	-44	?	28
COc1cccc(C(=O)Nc2cccc(-c3ccc(N4CCOCC4)nn3)c2)c1OC	-86	28	-62	-120	20	?
COc1ccc(-n2nnnc2S(=O)(=O)CC(=O)N2CCCCC2)cc1	74*	-1	-1	43	13	-74
CC(C)CC1NC(=S)N(Cc2ccccc2)C1=O (stereo not drawn)	5	-13	15	90*	-3	-5
CCOC(=O)c1cc2sccc2n1CC(=O)O	-6	1	0	nt	-4	0
Cc1nc(NC(=O)c2csc3ccccc23)sc1C	-27	42*	nt	nt	-3	30
CCOC(=O)Cn1cnc2c(cnn2-c2ccc(Cl)cc2)c1=O	-16	nt	nt	nt	18	18
CCCCN(Cc1ccccc1)c1ncnc2nc[nH]c12	nt	nt	nt	nt	67*	nt
Cc1ccc(S(=O)(=O)N(C)C[C@@H]2Oc3ccc(NS(=O)(=O)c4cn(C)cn4)cc3CC(=O)N([C@@H](C)CO)C[C@H]2C)cc1	nt	nt	-8	-17	2	nt
O=C(C[C@@H]1C[C@H]2c3cc(NC(=O)Nc4ccccc4F)ccc3O[C@H]2[C@H](CO)O1)NCc1ccc(Oc2ccccc2)cc1	nt	nt	-3	75*	-9	nt
N#Cc1ccc(-c2ccc(C3[C@@H]4CN(C(=O)Nc5ccc(C(F)(F)F)cc5)C[C@H]3N4)cc2)cc1 (stereo partly drawn)	nt	nt	12	15	nt	nt
Cc1ccc(-c2cn(-c3ccccc3F)c(=S)[nH]2)cc1	-102	13	-71	-92	47*	53
O=S(=O)(c1ccccc1)N(Cc1nc(-c2ccccc2)no1)C1CCCCC1	1	nt	nt	nt	7	2
CCc1ccc(Nc2ncccc2C#N)cc1	-53	nt	nt	nt	28	51
Cc1ccc(C)c(NC(=S)c2ccc3ccccc3n2)c1	-41	22	-21	-159	76*	44
COc1cc(F)c(C2=CC(=O)C[C@H](c3ccc4c(c3)OCO4)C2)cc1F	7	2	-2	9	2	-4
COc1ccc(-c2nc(-c3cccnc3)no2)cc1	-52	53*	-39	-145	nt	nt
O=S(=O)(c1ccc(S(=O)(=O)N2CCCC2)cc1)N1CCCCCC1	10	-3	-6	nt	0	-11
SMILES	MITF TRPM1 inh	Wnt act	EWS-Fli block	PAX8 inh HTS	esBAF inh	MITF act
CC(C)N1CC2=C(OC(N)=C(C#N)C2c2cccnc2)/C(=C/c2cccnc2)C1 (stereo not drawn)	-10	-3	nt	-4	0	2
C[C@@]12C(=O)OC(=O)[C@]1(C)C1CCC2O1	80*	-3	0	112*	-25	-79
Cc1ccc(C)c(NC(=S)c2nc3ccccc3s2)c1	-37	?	-6	-25	nt	35
Cc1nc(NC(=O)c2oc3ccccc3c2C)sc1C(=O)N(C)C	-60	17	nt	nt	62*	57
COc1ccc(/C=N/NC(=O)CCn2cnc(-c3ccccc3)c2-c2ccccc2)cc1	-2	-7	51*	18	nt	6
CC(/C=N/NC(=O)c1cccs1)=C\c1ccco1	-73	39*	-99	-144	98*	72
Cc1csc(NC(=O)Cc2c(F)cccc2Cl)n1	-41	22	-104	-160	62*	nt
COc1ccc(CN(C)C[C@H]2Oc3ccc(NS(=O)(=O)c4c(C)noc4C)cc3C(=O)N([C@H](C)CO)C[C@@H]2C)cc1	nt	nt	0	nt	-3	nt
O=C(Nc1ccccc1Cl)OC1CCCCC1	-59	5	-48	-36	56*	71
Cc1cc(=O)oc2cc(OCC(=O)Nc3nccs3)ccc12	-46	38*	nt	-155	17	53
Cc1ccc(-n2ncc3c(NCc4ccco4)ncnc32)cc1C	-35	8	-52	-48	nt	30
CC1(C)CC(=O)c2sc(N3CCCCC3)nc2C1	-48	nt	nt	nt	51*	50
Cc1ccc(C(=O)c2ccccc2C(=O)OCC(=O)NC(C)(C)C)cc1	8	0	-2	-18	-4	-7
O=C1C=C(NC2=CC3OC(c4ccccc4)OCC3OC2=O)CCC1 (stereo not drawn)	65*	-3	-7	19	nt	-59
O=C(COC(=O)c1ccccc1-n1cnnn1)c1ccc(F)c(F)c1	4	5	-66	7	56*	-4
Cn1c(=O)c2cc(S(=O)(=O)Nc3ccc4c(c3)OCO4)ccc2n(C)c1=O	25	-4	nt	nt	-16	-25
O=C(Nc1ccc(OC(F)F)cc1)c1ccccn1	-12	0	-10	-20	11	11
COc1ccc(-c2n(Cc3ccccc3)c3ccccc3[n+]2Cc2ccccc2)cc1	80*	-22	44	89*	nt	-78
Cc1cccc2sc(N3CCN(C(=O)C4COc5ccccc5O4)CC3)nc12 (stereo not drawn)	-2	1	-2	32	-4	6
COc1ccc2c(c1)C(=O)N1[C@H]3c4cc(C)ccc4OC[C@@H]3[C@H](c3ccccc3)[C@]1(C)C(=O)N2	28	-7	64*	23	-16	-26
O=C(CNC(=O)c1cccc(F)c1)N/N=C/c1ccc([N+](=O)[O-])s1	71*	-1	nt	37	nt	-71
Cc1cc(C)cc(NCc2cc(=O)oc3cc(C)c(O)cc23)c1	5	0	18	22	-3	-5
Cc1cccc(N2CCN(C(=O)c3cc(S(=O)(=O)N4CCCC4)cn3C)CC2)c1C	nt	-10	65*	27	3	nt
C[C@@H]1CN([C@H](C)CO)C(=O)c2cc(C#Cc3cccc(F)c3)cnc2O[C@H]1CN(C)C(=O)C1CCCCC1	nt	nt	10	nt	nt	nt
O=C(C[C@H]1CC[C@@H]2[C@H](COC[C@H](O)CN2Cc2nccs2)O1)NCc1ccc(Oc2ccccc2)cc1	nt	nt	nt	nt	0	nt
COc1cc2sc3cc(NCc4ccc(C)o4)ccc3c(=O)c2cc1OC	-114	?	-94	-120	nt	109*
CCOc1ccc(C(=O)Nc2ccc3nc(N4CCN(CC)CC4)cc(C)c3c2)cc1	4	1	3	24	-64	-8
Cc1ccc(S(=O)(=O)N(C)C[C@H]2OCCCC[C@H](C)Oc3ccc(NS(C)(=O)=O)cc3C(=O)N([C@@H](C)CO)C[C@H]2C)cc1	nt	nt	-1	-23	5	nt
